Assay [1] can be described thus: inhibitors of TNFa-induced NFkB p65 translocation, primary screen, imaging, HUVEC, MLSMR starter and 10KST1 sets (AID 438;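 active = inhibition above 20% together with a positive visual image hit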;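 also: compound added about 3h40 before a 20 min TNFalpha stimulation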;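 as to inhibition: signal is the nuclear over cytoplasmic p65 intensity ratio per well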). Particulars: HUVEC TNFa-induced p65 nuclear translocation; cell count: measured here: nuclei count (cytotoxicity indicator), at 2.08 µM; inhibition: at 2 µM, stronger effect = higher value, 0% TNFa-plus-vehicle, 100% no-TNFa wells.
A short description of assay [2]: reduction of polyQ htt aggregates in cells – imaging, exon1htt(103Q)mCFP cells, high-content imaging, primary screen (AID 483;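 active = visual image review flags a hit and inhibition of aggregation exceeds 20%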;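 also: compound exposure lasted 3 days before fixation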;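 as to nuclei count: percent of the per-plate median nuclei count of sample wells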). The note with it: exon1htt(103Q)mCFP cell line, aggregate imaging, at 2 µM; inhibition of aggregation: stronger effect = higher value; nuclei count: measured here: cell count, toxicity.
Assay [3] is described as follows: endothelial E-selectin expression blockers – imaging, HUVEC, immunofluorescence, MLSMR starter and 10KST1 sets, primary screen (AID 487).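 As to inhibition: signal is fraction of cell area covered by stained E-selectin grains.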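 As to nuclei count: 100% = median nuclei count of all wells on the same plate.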 The note with it: HUVEC TNFalpha-induced E-selectin immunofluorescence imaging, at 2 µM; inhibition: stronger effect = higher value; nuclei count: measured here: cell number, toxicity.
Assay [4] deals with Voltage-gated potassium channel subunit beta-2 (Rattus norvegicus) (UniProt P62483). The experiment in a line: inhibitors of rat Kvbeta2 reductase activity – biochemical, NADPH fluorescence, primary screen (AID 622;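 active = fluorescence slope higher than the sample average by over 3 SD, cut at about -0.22 in these data, passing the limit was not always enough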;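 also: slope of raw intensity against log time taken from 70 to 1610 s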). Particulars: recombinant KvBeta, 4-cyanobenzaldehyde reduction, at 10 µM, stronger effect = higher value.
Chain of Voltage-gated potassium channel subunit beta-2 (Rattus norvegicus) (P62483 whole entry, looked up): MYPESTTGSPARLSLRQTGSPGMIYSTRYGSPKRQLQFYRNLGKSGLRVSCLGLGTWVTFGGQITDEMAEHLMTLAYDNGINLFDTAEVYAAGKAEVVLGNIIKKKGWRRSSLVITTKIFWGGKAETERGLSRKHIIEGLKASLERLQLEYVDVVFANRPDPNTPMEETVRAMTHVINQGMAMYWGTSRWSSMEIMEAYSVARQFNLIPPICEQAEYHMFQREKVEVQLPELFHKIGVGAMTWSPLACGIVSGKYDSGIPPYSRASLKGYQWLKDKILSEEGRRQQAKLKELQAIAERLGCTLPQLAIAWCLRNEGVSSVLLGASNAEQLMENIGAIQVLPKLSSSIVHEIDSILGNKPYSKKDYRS
For assay [5] the target is unchanged. As to the kind of experiment: enhancers of rat Kvbeta2 NADPH turnover – biochemical, NADPH fluorescence, primary screen (AID 623;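 active = NADPH fluorescence slope more negative than the mean of all samples by about 3 SD, 99.7% confidence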;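 also: fluorescence intensity change per second fitted from 20 to 320 s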). Particulars: Recombinant KvBeta, NADPH fluorescence decrease slope, 10 min; at 10 µM; stronger effect = lower value.
Assay [6] addresses Alpha-2C adrenergic receptor (Homo sapiens) (UniProt P18825). As to the kind of experiment: compounds altering alpha2C-coupled GIRK flux – cell-based, HEK293 alpha2C/GIRK1/2, thallium flux, primary screen (AID 624;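 active = fluorescence slope after compound addition differing from the mean of all screened samples at 99.7% confidence, in either direction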;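 also: slope of fluorescence ratio to pre-addition baseline per second over 15 to 24 s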). The note with it: thallium flux BTC fluorescence, at 10 µM, actives lie on both sides.
The nature of assay [7]: blockers of RIG-like receptor reporter activation – cell-based, Sendai virus stimulus, luciferase, 10K MLSCN set, TLR/RLR signaling modifier project, primary screen (AID 602276;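 active = inhibition at or above 50% at 10 µM; inactive = inhibition below 50%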;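 also: firefly luciferase from ISG56 promoter only with Renilla not read in this screen; 0% = Sendai virus plus DMSO and 100% = medium plus DMSO without virus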). Particulars: HEK293 RL24 IRF3 luciferase reporter, at 10 µM, stronger effect = higher value.
Assay [8] can be described thus: TLR3 IRF3 reporter activation blockers – cell-based, poly I:C stimulus, luciferase, 10K MLSCN set, primary screen (AID 602277;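 active = inhibition of the reporter signal at or above 50%; inactive = inhibition below 50%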). The note with it: HEK293-TLR3 RL24 IRF3 luciferase reporter, at 10 µM, stronger effect = higher value.

Consider 13 molecules from PubChem BioAssay.

What is called inhibition is the drop in the measured response relative to a control, in per cent.

Activity calls are given as the source filed them.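 The calls were made as follows, unless noted: active = visually confirmed hit in the image check and inhibition above 20%; inconclusive = visually confirmed hit but inhibition not above 20%; inactive = no visual hit in the image check.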

Chain of Alpha-2C adrenergic receptor (Homo sapiens) (P18825 whole entry, looked up): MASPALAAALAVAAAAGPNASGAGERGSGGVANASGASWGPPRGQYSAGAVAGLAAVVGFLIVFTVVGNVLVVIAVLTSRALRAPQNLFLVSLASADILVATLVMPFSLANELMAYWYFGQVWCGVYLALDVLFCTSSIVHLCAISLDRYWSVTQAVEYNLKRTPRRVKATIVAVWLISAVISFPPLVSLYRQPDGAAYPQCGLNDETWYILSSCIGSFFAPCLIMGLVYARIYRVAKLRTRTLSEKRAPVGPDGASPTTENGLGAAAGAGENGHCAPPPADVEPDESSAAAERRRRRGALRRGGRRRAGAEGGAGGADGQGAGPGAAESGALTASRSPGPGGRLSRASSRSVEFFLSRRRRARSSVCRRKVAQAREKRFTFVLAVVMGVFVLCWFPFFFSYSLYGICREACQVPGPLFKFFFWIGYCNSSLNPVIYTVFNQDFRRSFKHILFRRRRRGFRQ

Take `CCOC(=O)C(C)n1cnc2c(nnn2Cc2ccc(C)cc2)c1=O` (stereo not drawn): in assay [1], the cell count stood at 618. The inhibition in assay [1] was -3.7% (inactive); in assay [3], -1.8% (inactive); in assay [7] it was 16.6% (inactive); in assay [8], 20.1% (inactive). The inhibition of aggregation in assay [2] is 6% (inactive). Also, the nuclei count turned out to be 91.7% in assay [2] and 86.9% in assay [3]. For the same molecule, the fluorescence slope in assay [4] is -0.503 (inactive). The NADPH fluorescence slope in assay [5] is -0.000137 (inactive). Moreover, the slope in assay [6] was 0.00481 (inactive).

With `COC(=O)c1cn(C(=O)c2ccc(Br)o2)c2ccccc12`, the cell count in assay [1] came to 309. Besides, the inhibition in assay [1] was -12.5% (inactive); in assay [3], -179% (inactive); in assay [7], 0.625% (inactive); in assay [8], 18% (inactive). Moreover, in assay [2], the inhibition of aggregation is 17.4% (inactive). For the same molecule, the nuclei count was found to be 97.7% in assay [2] and 101% in assay [3]. In assay [4], the fluorescence slope is -0.33 (inactive). Moreover, the NADPH fluorescence slope in assay [5] is -2.6e-05 (inactive). The slope in assay [6] was 0.00583 (inactive).

On to `O=C(NCc1cccnc1)C1CCCN(S(=O)(=O)c2ccc(Cl)cc2)C1` (stereo not drawn), for which, in assay [1], the cell count amounted to 638. Also, the inhibition is -48% (inactive) in assay [1], -19.2% (inactive) in assay [3], -7.82% (inactive) in assay [7] and -2.22% (inactive) in assay [8]. Further, the inhibition of aggregation in assay [2] is -4.5% (inactive). For the same molecule, the nuclei count in assay [2] was 98%; in assay [3], 104%. Further, the fluorescence slope in assay [4] is -0.601 (inactive). The NADPH fluorescence slope in assay [5] was -4.7e-05 (inactive). For the same molecule, in assay [6], the slope was 0.00732 (inactive).

In the case of `COc1cc(NC(=O)CN(c2cc(C)cc(C)c2)S(=O)(=O)c2c(C)noc2C)cc(OC)c1`, the cell count in assay [1] was found to be 541. For the same molecule, the inhibition in assay [1] is 2.3% (inactive); in assay [3], -42.2% (inactive); in assay [7], 18.7% (inactive); in assay [8] it was 19.5% (inactive). The inhibition of aggregation in assay [2] is -25% (inactive). The nuclei count in assay [2] was determined as 80.6%; in assay [3], 118%. In assay [4], the fluorescence slope was -0.619 (inactive). For the same molecule, in assay [5], the NADPH fluorescence slope was 2.8e-05 (inactive). In addition, the slope in assay [6] is 0.00758 (inactive).

In the case of `COc1ccc(C2CC(c3ccc(Cl)cc3Cl)n3nc(N)nc3N2)cc1` (stereo not drawn), in assay [1], the cell count came to 461. Also, the inhibition was -1.8% (inactive) in assay [1], -1.4% (inactive) in assay [3], 9.25% (inactive) in assay [7] and 25.2% (inactive) in assay [8]. Besides, the inhibition of aggregation in assay [2] was -8.9% (inactive). In addition, the nuclei count was found to be 66.5% in assay [2] and 101% in assay [3]. For the same molecule, in assay [4], the fluorescence slope is -0.592 (inactive). Besides, the NADPH fluorescence slope in assay [5] is -5.5e-05 (inactive). In addition, the slope in assay [6] is 0.00726 (inactive).

For `O=c1sc(Nc2ccccc2)nc2ccsc12`, the cell count in assay [1] is 323. Moreover, the inhibition in assay [1] was -9.8% (inactive); in assay [3], -36.8% (inactive); in assay [7], -17.1% (inactive); in assay [8], -57.8% (inactive). The inhibition of aggregation in assay [2] is -0.2% (inactive). The results for the nuclei count in assay [2] and in assay [3] were 91.4% and 122%, respectively. The fluorescence slope in assay [4] was -0.334 (inactive). Moreover, the NADPH fluorescence slope in assay [5] is -2.1e-05 (inactive). The slope in assay [6] is 0.00308 (inactive).

`CCN(CC)c1nc(N(CC)CC)[nH]c(=O)n1`: the cell count in assay [1] was 477. Also, the inhibition in assay [1] was -6.5% (inactive); in assay [3], -0.4% (inactive); in assay [7] it was 3.82% (inactive); in assay [8], -16% (inactive). Also, the inhibition of aggregation in assay [2] was 15.2% (inactive). For the same molecule, the nuclei count in assay [2] was found to be 92.1%; in assay [3], 59.6%. The fluorescence slope in assay [4] is -0.512 (inactive). The NADPH fluorescence slope in assay [5] was -3.2e-05 (inactive). Further, the slope in assay [6] is 0.00579 (inactive).

For `Cc1nc2sc(C(c3cccc(F)c3)N3CCOCC3)c(O)n2n1` (stereo not drawn), in assay [1], the cell count was 244. For the same molecule, the inhibition in assay [1] was -9% (inactive); in assay [3], -18.1% (inactive); in assay [7], -7.54% (inactive); in assay [8], 99.3% (active). In addition, the inhibition of aggregation in assay [2] is -29% (inactive). For the same molecule, the results for the nuclei count in assay [2] and in assay [3] were 112% and 119%, respectively. In assay [4], the fluorescence slope was -0.502 (inactive). Besides, the NADPH fluorescence slope in assay [5] was -9.8e-05 (inactive). Moreover, the slope in assay [6] was 0.00576 (inactive).

On to `COc1ccc(C(=O)NCC(=O)NC2=NCCS2)cc1`, for which, in assay [1], the cell count is 772. Further, the inhibition in assay [1] is -11.6% (inactive); in assay [3], -43.6% (inactive); in assay [7] it was 5.81% (inactive); in assay [8], 28.4% (inactive). Also, the inhibition of aggregation in assay [2] was -22.1% (inactive). The nuclei count in assay [2] was 69.1%; in assay [3], 106%. Besides, the fluorescence slope in assay [4] was -0.591 (inactive). Besides, the NADPH fluorescence slope in assay [5] was -5.5e-05 (inactive). In addition, the slope in assay [6] is 0.00756 (inactive).

Turning to `Cn1c(C(=O)N2CCCC(C(=O)NCCCc3ccccc3)C2)cc2sccc21` (stereo not drawn), the cell count in assay [1] was found to be 550. For the same molecule, the inhibition in assay [1] was -16.1% (inactive); in assay [3] it was -32.8% (inactive); in assay [7], 0.49% (inactive); in assay [8] it was -2.49% (inactive). Further, in assay [2], the inhibition of aggregation was 6.7% (inactive). The results for the nuclei count in assay [2] and in assay [3] were 139% and 103%, respectively. In addition, the fluorescence slope in assay [4] was -0.256 (inactive). In addition, the NADPH fluorescence slope in assay [5] was 6.7e-06 (inactive). The slope in assay [6] was 0.00472 (inactive).

Regarding `O=C1CN(C(=O)COC(=O)c2ccccc2NC(=O)c2ccco2)c2ccccc2N1`, the cell count in assay [1] worked out at 271. Moreover, the inhibition in assay [1] was -3.3% (inactive); in assay [3], -31% (inactive); in assay [7], 8.42% (inactive); in assay [8], -17.5% (inactive). Further, in assay [2], the inhibition of aggregation is 7.3% (inactive). Also, the nuclei count in assay [2] worked out at 108%; in assay [3], 123%. Moreover, in assay [4], the fluorescence slope was -0.507 (inactive). The NADPH fluorescence slope in assay [5] was -8.2e-05 (inactive). In assay [6], the slope was 0.00572 (inactive).

Turning to `CCC(C)NC(=O)C1(C)CCC(=O)N1CCc1ccc(OC)c(OC)c1` (stereo not drawn), the cell count in assay [1] is 447. Also, the inhibition in assay [1] was -5.7% (inactive); in assay [3] it was 0.6% (inactive); in assay [7] it was 5.13% (inactive); in assay [8] it was 9.44% (inactive). Moreover, the inhibition of aggregation in assay [2] is -2.3% (inactive). Besides, the nuclei count in assay [2] was found to be 105%; in assay [3], 103%. Besides, the fluorescence slope in assay [4] was -0.606 (inactive). In addition, in assay [5], the NADPH fluorescence slope was -8.3e-06 (inactive). In assay [6], the slope was 0.00621 (inactive).

On to `CCN(Cc1nc2ccccc2c(=O)[nH]1)Cc1cc(=O)oc2cc(C)c(C)cc12`, for which the cell count in assay [1] was found to be 288. The inhibition in assay [1] was 6.6% (inactive); in assay [3], -33.2% (inactive); in assay [7], 5.41% (inactive); in assay [8], 8.19% (inactive). The inhibition of aggregation in assay [2] is 0.4% (inactive). Also, the nuclei count in assay [2] was determined as 107%; in assay [3], 126%. Besides, the fluorescence slope in assay [4] is -0.435 (inactive). In assay [5], the NADPH fluorescence slope is -4.6e-05 (inactive). Further, the slope in assay [6] was 0.00456 (inactive).
